This note sets out measurements from PubChem BioAssay (NCATS).

Records with an inconclusive call do not appear. Where a call stands in place of a potency, no number is given. Activity calls are given as the source filed them. Calls come from the whole dose curve; as a rule, active = well fitted inhibition curve with a large enough effect; inconclusive = small, poorly fitted or top-dose-only effect; inactive = flat fitted curve, though single readings scatter.
Potency is the fitted concentration of half-maximal effect.

The test system of the assay is W2. Put plainly: qHTS profiling for inhibitors of Plasmodium falciparum proliferation (AID 504749). Note: nearly all actives have a fitted effect of over 60% in size. The note with it: P. falciparum in erythrocytes, SYBR Green DNA, 72 h; series mostly up to 28.7 µM. From the text:
NIH National Institute of Allergy and Infectious Diseases [NIAID] NIH Chemical Genomics Center [NCGC] MLPCN Grant: None Assay Provider: Xinzhuan Su, NIAID NCGC Assay Overview: Plasmodium falciparum is a virulent malarial parasite that kills 1-2 million people worldwide each year. Transmitted by mosquitoes, the sporozoite form of the parasite enters the blood stream to infect hepatocytes, where they become merozoites that infect red blood cells (erythrocytes). Within erythrocytes, merozoites begin a […] cycle of growth and division, after which the parasite is released to infect new red blood cells. Gametocytes, which form within erythrocytes as well, circulate in the bloodstream and are ingested by the mosquito, thereby completing the life cycle. To profile malarial isolates for differential chemical responses and to identify inhibitors of malarial growth, an assay that measures P. falciparum growth and replication within erythrocytes was employed. This assay uses a DNA binding fluorescent dye (SYBR Green) to detect parasite DNA following cell lysis. Because mature erythrocytes lack DNA, only Plasmodium-derived DNA is detected.
NCGC Assay Protocol Summary: The SYBR Green viability assay was adapted from a method described previously (Plouffe et al., 2008). For screening 3 ul culture medium was dispensed into 1536 well black clear bottom plates (Aurora Biotechnologies) using a Multidrop Combi (Thermo Fisher Scientific Inc.), 23 nL compounds in DMSO were added by a pin tool (Kalypsys), and 5 ul of erythrocytes infected with P. falciparum (0.3% parasitemia, 2.5% hematocrit final concentration) were added. The plates were incubated at 37 C in a humidified incubator in 5% CO2 for 72 h, and 2 ul lysis buffer (20 mM Tris HCl, 10 mM EDTA, 0.16% saponin, 1.6% triton X, 10X SYBR Green I supplied as 10,000X […] by Invitrogen) was added to each well. The plates were mixed for 25 sec with gentle shaking and incubated overnight at room temperature in the dark. The following morning, fluorescence intensity at 485(14) nm excitation and 535(25) nm emission wavelengths was measured on an EnVision (Perkin Elmer) plate reader. Plate reads were normalized relative to the control inhibitor (0.29 uM artemisinin) and vehicle (DMSO) wells present on each plate and then corrected by an algorithm using vehicle-only control plates at the beginning and end of the compound plate stack.
(In general: qHTS replaces the single test concentration by a dilution series.)
Regarding `CC(C)(O)c1ccccc1CC[C@H](SCC1(CC(=O)O)CC1)c1cccc(/C=C/c2ccc3ccc(Cl)cc3n2)c1`, the Potency entry was “inactive”. In the case of `COC(=O)[C@@H]1[C@@H]2C[C@H]3c4[nH]c5ccccc5c4CCN3C[C@@H]2CC[C@@H]1O`, the Potency entry was “inactive”. For the compound `O=C(CC1NCCC[C@H]1O)Cn1cnc2cc(Br)c(Cl)cc2c1=O` (stereo not given in full), the Potency was 0.675 µM (active). Then `O=C1c2cccc3c2[C@@H](CCC3)CN1[C@@H]1CN2CCC1CC2`, with 6.75 µM (active); and `CC(C)C[C@@H](NC(=O)[C@H](Cc1ccccc1)NC(=O)c1cnccn1)B(O)O`, with 0.0757 µM (active); and `CC(=O)[C@H]1CC[C@H]2C3CC=C4C[C@@H](O)CC[C@]4(C)C3CC[C@]12C` (stereo not given in full), with “inactive”. Then `C/C=C1\C2C=C(C)CC1(N)c1ccc(=O)[nH]c1C2` (stereo not given), with “inactive”; and `CN1CCN(CCC=C2c3ccccc3Sc3ccc(S(=O)(=O)N(C)C)cc32)CC1`, with 6.01 µM (active). Then `CCCCC(=O)N(Cc1ccc(-c2ccccc2-c2nn[nH]n2)cc1)C(C(=O)O)C(C)C` (stereo not given), with 15.1 µM (active). As to `C[C@@H](C(=O)O)c1ccc(-c2ccccc2)c(F)c1`, the Potency entry is “inactive”.
